# From PubChem BioAssay
# Hits are enriched below; roughly 11% of the tested compounds scored in any of these assays.
# BAZ2B inh: blocks human BAZ2B | Potency, µM (titrated, usually from 114 µM), for inactives: at the highest dose activity change, negative = inhibition, usual class: inhibitors | AlphaScreen BAZ2B-H3K14Ac peptide displacement | AID 504333 | Q9UIF8 | 4.4% of 360,000 active; also: % is scaled to controls: 0 for no effect and ±100 for the full control effect; nearly all actives have a fitted effect of over 60% in size
#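 Protein-peptide AlphaScreen: BAZ2B 50 nM, b-H3K14Ac 50 nM, 1x PBS pH 7.4 + 0.01% Tween-20. Preincubation 30 min RT; cpd 30 min RT (top 110 uM); beads 20 min RT, light-protected.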
# L3MBTL1 inh: L3MBTL1 (human) inhibition; Q9Y468; AlphaScreen L3MBTL1–H3K9me1 peptide binding; Potency, µM (series often up to 57.1 µM), for the others: at the top dose activity, negative = inhibition, most hits filed as inhibitors; 0.66% of 230,000 active; AID 485360; also: % is scaled to controls: 0 for no effect and ±100 for the full control effect; nearly all actives have a fitted effect of over 60% in size
#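 First, the protein-peptide complex forms for 30 min at room temperature (L3MBTL1 50 nM, biotinylated H3K9me1 peptide 75 nM). Next, compounds are pin-transferred and incubated 30 min. Finally, AlphaScreen beads are added and read after 30 min.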
# HP1b binding inh: blocks HP1-beta chromodomain binding to methylated histone tails. AlphaScreen HP1-beta / biotin-H3K9me3 peptide binding. 0.56% of 390,000 active. P83916. Potency, µM (top dose mostly 114 µM), for the others: at the highest dose activity change, negative = inhibition, most hits filed as inhibitors. AID 540317; also: nearly all actives have a fitted effect of over 70% in size
# Target sequence (P83916 whole entry, looked up): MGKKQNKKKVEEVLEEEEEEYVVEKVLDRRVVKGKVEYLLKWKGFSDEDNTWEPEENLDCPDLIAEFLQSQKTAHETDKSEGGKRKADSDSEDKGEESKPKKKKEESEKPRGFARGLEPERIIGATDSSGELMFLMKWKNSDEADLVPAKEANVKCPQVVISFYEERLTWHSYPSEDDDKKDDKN
#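 HP1-beta protein (50 nM final) preincubated 30 min at room temperature with biotinylated H3(1-18)K9me3 peptide (50 nM) in PBS pH 7.4, 0.01% Tween-20, then compound added for 30 min. AlphaScreen streptavidin donor/nickel chelate acceptor beads (10 ug/mL final), 30 min dark, luminescence read.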
# JMJD2A Tudor inh: inhibitors of human JMJD2A Tudor domain. O75164. AlphaScreen JMJD2A-Tudor / H3K4me3 peptide binding. Potency, µM (highest dose often 114 µM), inactives show top-dose activity change, negative = inhibition, actives largely listed as inhibitors. 4.4% of 390,000 active. AID 504339; also: % is scaled to controls: 0 for no effect and ±100 for the full control effect; nearly all actives have a fitted effect of over 50% in size
# G9a block: G9a (human) methyltransferase inhibition. 8.8% of 350,000 active. Potency, µM (series often up to 102 µM), for the others: top-dose activity, negative = inhibition, hits mostly inhibitors. G9a H3K9 monomethylation, AlphaScreen, 2 h; also: % is scaled to controls: 0 for no effect and ±100 for the full control effect; nearly all actives have a fitted effect of over 75% in size
# Target sequence (Q96KQ7 913-1193 limits assumed): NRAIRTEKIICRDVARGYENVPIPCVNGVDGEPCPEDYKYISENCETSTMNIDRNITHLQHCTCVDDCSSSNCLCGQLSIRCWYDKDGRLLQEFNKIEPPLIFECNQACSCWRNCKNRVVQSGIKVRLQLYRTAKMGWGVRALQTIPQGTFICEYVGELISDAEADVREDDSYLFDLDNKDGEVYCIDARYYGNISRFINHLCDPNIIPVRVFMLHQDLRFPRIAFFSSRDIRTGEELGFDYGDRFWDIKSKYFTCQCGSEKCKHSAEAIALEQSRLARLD
#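 Quantitative HTS format: methyltransferase activity on a biotin-tagged H3K9 peptide is measured by AlphaScreen, using a rabbit anti-monomethyl-H3K9 antibody with streptavidin donor and anti-IgG acceptor beads. Final levels are 20 nM enzyme, 500 nM peptide, 20 uM SAM; 2 h RT.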
# The depositor's hits bear a star; ? = inconclusive; / = no result given; ! = a repeat was not active; [ ] = another dose, or the depositor's remark. Calls follow the shape of the dose curve; as a rule, active = well fitted inhibition curve with a large enough effect; inconclusive = small, poorly fitted or top-dose-only effect; inactive = no such curve, though single readings can be large or run the other way. Potency is read from the fitted curve at half-maximal effect.
SMILES,BAZ2B inh,L3MBTL1 inh,HP1b binding inh,JMJD2A Tudor inh,G9a block
CC(C)(/C=N/O)/[N+]([O-])=C/C=[N+](\[O-])C(C)(C)/C=N/O,?,4%,31%,0%,0%
CN1CCN(c2ccc(NS(=O)(=O)c3ccc(Cl)cc3)cn2)CC1,-22%,-15%,32%,-13%,?
COc1ccc(NC(C)=O)cc1NC(C)C(=O)Nc1ccc(F)cc1 (centres undefined),-7%,/,38%,-10%,-17%[12.7 µM]
CCOC(=O)C1CCCN(C(=O)c2cccc(N3C(=O)c4ccccc4C3=O)c2)C1 (centres undefined),-3%,8%,32%,-15%,22%[12.7 µM]
CC1(c2ccccc2)NC(=S)N2C1NC(=S)N2c1ccccc1 (centres undefined),-35%,/,15%,?,50µM*
COc1ccc(CCC(=O)Nc2cc([N+](=O)[O-])ccc2OC)cc1,-23%,-8%,15%,-18%,-5%
CC(/C=N/NC(=O)c1cc(C2CC2)[nH]n1)=C\c1ccccc1,-11%,/,27%,-19%,27%
CCn1cc(CNC(=O)c2ccc(OC3CCN(Cc4ccccn4)CC3)cc2)cn1,-15%,/,25%[57 µM],-24%,19%
CC1(C)CC(=O)c2cc(-c3nc(-c4ccc(Cl)cc4)cs3)c(=O)n(-c3ccc(Cl)cc3)c2C1,7%,/,40%,-1%,-1%[59 µM]
CC(C)(O)c1[nH]c2ccc(C#N)cc2c1C(C)(C)O,-1%,?,19%,-27%,4%
C[C@H]1CN([C@@H](C)CO)C(=O)Cc2cc(NC(=O)CCN3CCOCC3)ccc2O[C@@H]1CN(C)Cc1ccc(Oc2ccccc2)cc1,/,-3%,-18%,45µM*,/
CCOc1ccccc1-n1c(SCC(=O)Nc2ccccc2C(=O)O)nc2ccccc2c1=O,9%,/,24%,-1%,50µM*
O=C1Nc2ccccc2N2CCCC12 (centres undefined),-23%,-21%,/,/,20µM*
Cc1ccc(C(=O)c2cn(CC(=O)NCc3ccccc3Cl)c3nc(C)ccc3c2=O)cc1,10%[57.1 µM],/,30%,-8%,-25%[59 µM]
CCCN1C(=O)c2cc(C(=O)NC3CCCCCC3)ccc2C1O (centres undefined),0%,-2%,17%,-7%,?
CCCCC[C@H](O)/C=C/[C@H]1C=CC(=O)[C@@H]1C/C=C\CCCC(=O)O,50µM*,?,/,/,35µM*!
CS(=O)(=O)N(CC(=O)N1CCN(c2ccccc2)CC1)c1cccc(Br)c1,-2%,4%,15%,-11%,89µM*
COc1ccc(CCN2CC(C(=O)Nc3ccc4c(c3)OCO4)CC2=O)cc1OC (centres undefined),?,/,?,79µM*,1%[59 µM]
C#CCOCCOCCOCCNc1nc(N2CCN(C(=O)C([C@@H](C)O)n3cc([C@@H](N)CCCCN)nn3)CC2)nc(N2CCN(C(=O)[C@H](CO)n3cc([C@@H](N)C(C)C)nn3)CC2)n1 (some centres undefined),/,2%,25%,79µM*,/
Cc1cc(C(=O)Nc2nc3ccc(Cl)cc3s2)nn1C,-2%,2%,16%,25µM*,-41%
Cc1ccc(S(=O)(=O)Nc2cc3c(cc2N2CCOCC2)n(C)c(=O)c(=O)n3C)cc1,-22%,/,52%,-2%,?
COc1ccccc1OCC(=O)Nc1ccc2c(c1)OCO2,50µM*,/,-8%,?,-19%
CC(=O)Nc1ccc(S(=O)(=O)NC2=C(N3CCN(C)CC3)C(=O)c3ccccc3C2=O)cc1,32µM*,/,0%[57 µM],-25%,50µM*
CN(C)c1ncc2nc(-c3ccccc3)c(=O)n(-c3ccccc3)c2n1,/,/,/,/,3%[0.501 µM]
O=C(Nc1ccc2oc(-c3cccnc3)nc2c1)c1ccc(-c2ccccc2)o1,?,/,-20%,?,11µM*
SMILES,BAZ2B inh,L3MBTL1 inh,HP1b binding inh,JMJD2A Tudor inh,G9a block
Cc1cc(C(=O)CN2CCC(C)CC2)c(C)n1-c1ccccc1F,-7%,-3%,-2%,-25%,50µM*
O=c1nc2n(-c3ccccc3F)c3ccccc3cc-2c(=O)[nH]1,-14%,/,26%,-6%,-21%[59 µM]
COc1ccc(N2CCN(C(c3ccccc3)c3nnnn3Cc3ccccc3)CC2)cc1 (centres undefined),/,/,-7%,?,/
CSc1ncccc1C(=O)N1CCN(S(=O)(=O)c2cc(C)ccc2C)CC1,-15%,/,34%,-5%,-9%
Cc1cc(C)n(CCc2nc(-c3ccc(F)cc3)cs2)n1,-6%,-3%,22%,2%,-6%[59 µM]
COc1ccc(C2/C(=C(\O)c3ccc4c(c3)OCCO4)C(=O)C(=O)N2Cc2ccco2)c(OC)c1 (centres undefined),?,-15%,-7%,?,?
Cc1ccc(Nc2cc(C(=O)NC3CCCC3)c3ccccc3n2)cc1C,6%,/,18%,-6%,5%[59 µM]
O=C(c1ccccc1)N1CCN(CC(O)COc2cccc3ccccc23)CC1 (centres undefined),0%,7%[2.29 µM],37%,-14%,-6%[0.501 µM]
CN(C)c1ccc(/C=[N+](\[O-])C(C)(C)/C=N/O)cc1,-4%,-4%,20%,50µM*,?
CC(C)(C)OC(=O)NCc1n[nH]c(=S)n1C1CC1,9%,-10%,30%,28µM*,?
Cc1nn(CC(=O)Nc2sc3c(c2C#N)CCC(C(C)(C)C)C3)c(C)c1[N+](=O)[O-] (centres undefined),-28%,-2%,-23%,-23%,45µM*
Cc1ccc(S(=O)(=O)NNC(=O)c2cnn(-c3ccc(Cl)cc3)c2C(F)(F)F)cc1,-21%,-13%,1%,-17%,56µM*
COc1ccc(S(=O)(=O)Nc2cc(C)c(O)cc2C(C)C)cc1,5%,-5%,5%,-34%,25µM*
O=C(CSc1nc2ncccc2o1)Nc1ccc(Cl)cc1F,-6%,/,14%,-14%,12%[59 µM]
